Screening results as filed in PubChem.
Sampled rows, rich in hits. Any-hit rate of the full collection: about 3.4%.
NTR1 ag: activates human neurotensin receptor 1 | P30989 | hit rate 0.17% among 330,000 | activation, % at 20 µM | AID 493036 | NTR1-U2OS beta-arrestin-GFP spot imaging, agonist mode;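 active = activation at or above 40% of the spot to cytoplasm intensity ratio, with at least 20 cells analyzed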;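 also: 0% = DMSO without peptide and 100% = 100 nM NTR1 peptide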
MEKK3 PB1 HTS: MEKK3-MEK5 PB1 interaction, increase or decrease. binding response (% of control), % at 10 µM. bead-based flow cytometry, Alexa488-MEK5 binding to MEKK3; actives lie on both sides; 0 = blocked by unlabeled MEK5, 100 = vehicle. Q99759. hit rate 1.4% among 290,000;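 active = binding response more than 3 SD above or below the average of its plate-row segment, actives on both sides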;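 also: Alexa488 bead fluorescence after subtracting the streptavidin-only scavenger bead signal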
MEKK2 WT-MEK5: raises or lowers MEK5 binding to wildtype human MEKK2 PB1 domain; Q9Y2U5; bead flow cytometry, Alexa488-MEK5 binding to MEKK2 WT; actives lie on both sides; binding response (% of control), % at 10 µM; hit rate 1.1% among 290,000; AID 1531; in the data active = binding response below about 67% or above about 130%
MEKK2mut PB1 HTS: signal of MEK5 binding to mutant human MEKK2 PB1 domain. bead flow cytometry, Alexa488-MEK5 binding to MEKK2 mutant. percent response, % at 10 µM. hit rate 0.35% among 290,000. AID 1530; in the data active = percent response above about 24%, passing the limit was not always enough
TMEM16A act: activates or potentiates the mouse TMEM16A chloride channel; HEK293 TMEM16A/YFP-H148Q/I152L, iodide quench fluorescence; stronger effect = lower value; hit rate 0.3% among 340,000; B-score at 10 µM; Q8BHY3;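 active = fluorescence-ratio B-score plate-corrected deviation score at least 3 library SD below zero, with starting fluorescence score within 5 deviations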;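 also: channel opened by trigger with iodide after compound preincubation; score built on the fluorescence ratio of max minus min over baseline; more negative score means more quench and so TMEM16A activation or potentiation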
ANO1 block: mouse TMEM16A channel inhibition, primary screen | HEK293 TMEM16A/YFP iodide influx fluorescence, ionomycin | normalized B-score (activity score, 25-100; higher = stronger inhibition) at 10 µM | hit rate 1.2% among 310,000;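 active = ratio plate-corrected score three or more library SD toward inhibition, starting fluorescence score within five deviations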;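 also: score derived from kinetic fluorescence span divided by baseline fluorescence per well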
MEKK2wt confirm: raises or lowers MEK5 binding to wildtype human MEKK2, retest; shares compounds with MEKK3 PB1 HTS; bead flow cytometry, Alexa488-MEK5 binding to MEKK2 WT; actives lie on both sides; AID 1892; binding response (% of control), % at 10 µM; hit rate 2.4% among 5,900; in the data active = binding response below about 16% or above about 210%; inactive = in between
MEKK2mut confirm: signal of MEK5 binding to mutant human MEKK2, retest; percent response, % at 10 µM; bead flow cytometry, Alexa488-MEK5 binding to MEKK2 mutant; AID 1893; hit rate 2% among 5,900; shares compounds with MEKK3 PB1 HTS; in the data active = percent response mostly above about 71%, no sharp cut-off; inactive = mostly below about 38%;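 also: higher means compound restores mutant binding toward wildtype level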
MEKK3-MEK5 inh: MEKK3-MEK5 PB1 inhibition, single concentration confirmation. bead flow cytometry, Alexa488-MEK5 binding to MEKK3; stronger effect = lower value. AID 1894. binding response (% of control), % at 10 µM. shares compounds with MEKK3 PB1 HTS. hit rate 1.8% among 5,900;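 active = binding response below 72% of control, or above a set upper limit, though filed actives all read lower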;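 also: 100% = DMSO only wells and 0% = binding blocked by excess unlabeled MEK5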
* marks the source's active call; other numbers are inactive results; i = inactive; . = not tested or not shown; [ ] = remark or other dose.

SMILES	NTR1 ag	MEKK3 PB1 HTS	MEKK2 WT-MEK5	MEKK2mut PB1 HTS	TMEM16A act	ANO1 block	MEKK2wt confirm	MEKK2mut confirm	MEKK3-MEK5 inh
COc1ccccc1N(CN1C(=O)c2ccccc2C1=O)C(=O)c1cccc(C)c1	0	141*	107	0	i	i	-3.0*[inhibitor]	2	103
FC(F)(F)c1cccc(Cc2noc(CN3CCCC(OCc4ccccn4)C3)n2)c1 (centres undefined)	-1	106	97	5	i	i	.	.	.
CC(Cc1c[nH]c2ccccc12)NC(N)=O (centres undefined)	2	129*	111	0	i	i	107	13	111
O=[N+]([O-])c1cc(/C=N/Nc2nc3ccccc3[nH]2)c(O)cc1O	.	132*	104	0	.	i	98	2	103
Cc1ccc(-n2c(C)cc(C3N=C(N)Nc4nc5ccccc5n43)c2C)c(C)c1 (centres undefined)	19	110	134*	28*	i	i	151	56	108
Clc1ccc(/C(Cc2nc3ccccc3[nH]2)=N\Nc2ccccc2)cc1	7	110	153*	42	i	i	138	13	108
Cc1cc(Nc2cccc(C(F)(F)F)c2)n2nc(C)nc2n1	0	1.0*[inhibitor]	0.0*[inhibitor]	-65	i	i	106	9	108
CCOC(=O)c1sc(SC)c2c1CCC/C2=N/OC	2	131*	118	30	i	i	99	0	102
CCOC(=O)N1CCN(C(=O)CCCn2nnnc2CN2CCC(C)CC2)CC1	0	103	100	2	i	i	.	.	.
OC(COC(c1ccc(Cl)cc1)c1ccc(Cl)cc1)CN1CCCC1 (centres undefined)	2	105	140*	14	i	i	126	20	102
Cc1ccc(SCCc2cc[n+](CC(=O)c3ccccc3)cc2)cc1	-2	101	143*	-3	i	i	153	36	96
CC1(NC(=S)N(CCO)CCO)CCS(=O)(=O)C1 (centres undefined)	0	101	101	0	i	i	.	.	.
Cc1cccc2c3c([nH]c12)CCNC3	4	101	109	3	i	i	.	.	.
CC(C)CC(=O)NC(Nc1ccccc1F)C(Cl)(Cl)Cl (centres undefined)	-1	.	.	.	i	i	.	.	.
Cc1noc(C)c1COc1ccc(C(=O)OCC(=O)NCCN2C(=O)CSC2=O)cc1	0	104	99	42	i	i	.	.	.
CCN1C(=O)/C(=C/C=C2\C=CN(CC)c3ccccc32)SC1=S	.	75*[inhibitor]	42*[inhibitor]	-6	i	i	90	-5	102
COc1ccccc1C(O)(C(=O)NNc1cccc(C)c1)c1ccccc1OC	-2	98	100	-1	i	i	.	.	.
Cn1cccc1/C=C(/C#N)C(N)=S	0	113	101	-1	i	i	.	.	.
CCC(=O)N(C)CCc1cc2c(c(OC)c1/C=N/Nc1ccc(C(=O)O)cc1)OCO2	0	132*	119	30	i	i	107	11	107
COc1cc(C(=O)NCCC(=O)NCCN2CCCCCC2)cc(OC)c1OC	-1	111	143*	24	i	i	133	16	104
O=C1CC(N2CCN(c3ccc(F)cc3)CC2)C(=O)N1Cc1cccs1 (centres undefined)	0	99	101	0	i	i	.	.	.
CCn1nc(C)cc1C(=O)Sc1cccc(Br)c1	6	96	93	-15	i	i	.	.	.
NC(=O)c1c(NC(=O)Cn2cc([N+](=O)[O-])cn2)sc2c1CCCC2	1	95	.	270*	i	i	101	7	103
CC1(C)CC(=O)c2cc(OCC(=O)NCCCN3CCN(c4ccc(F)cc4)CC3)ccc2O1	0	109	144*	20	i	i	122	11	101
Cc1cccc(C)c1NC(=O)CN(C)CC(=O)N1CC(=O)Nc2ccccc21	-1	.	.	.	i	.	.	.	.
SMILES	NTR1 ag	MEKK3 PB1 HTS	MEKK2 WT-MEK5	MEKK2mut PB1 HTS	TMEM16A act	ANO1 block	MEKK2wt confirm	MEKK2mut confirm	MEKK3-MEK5 inh
O=C(Nc1cccc(O)c1)C(Cc1ccccc1)N1C(=O)c2cccc3cccc(c23)C1=O (centres undefined)	0	140*	101	0	i	i	98	-3	102
COc1cc2c3nnc(-c4ccc(F)cc4)c-3cn(Cc3cccc(C)c3)c2cc1OC	124*	104	167*	48*	i	i	197	61	108
CCc1ccc(NC(=O)CN(C)S(=O)(=O)c2ccc3[nH]c(=O)oc3c2)cc1	1	94	95	-2	i	i	.	.	.
O=C(NNc1nc(-c2ccccc2)cs1)c1cccs1	0	69*[inhibitor]	76	-35	i	i	100	0	104
CC(=O)c1c(C)[nH]c(C(=O)COC(=O)CN(C)S(=O)(=O)c2ccc(Cl)cc2)c1C	2	93	92	-3	i	i	.	.	.
CN1CCc2c(sc3nc(SCC(N)=O)n(-c4ccccc4)c(=O)c23)C1	0	99	105	79*	i	i	94	-6	99
COc1ccc(-c2csc(NC(=O)CN3C(=O)CCC3=O)n2)c(OC)c1	0	142*	111	1	i	i	97	-4	95
